# ChEMBL document CHEMBL4513216, “Probing the Open Global Health Chemical Diversity Library for Multistage-Active Starting Points for Next-Generation Antimalarials” (ACS Infect Dis, 2020)
# Hit rate of the full screen: of about 69,000 compounds, about 8,600 (12%) showed an effect of 50% or more. Shown is part of a subset that was picked to be rich in strong results.
# System: Plasmodium berghei
# Test: Screen against P. berghei liver stage (PbLuc), transformed with Luciferase, at 10uM
# Assay type: functional, HepG2
# Details: tested at 10 uM
row,SMILES,INHIBITION [%]
1,NC(=O)C(NCc1cccs1)c1ccccc1 (centres undefined),60.1
2,CCOc1ncnc2c1CCN(Cc1cccs1)CC2,36.2
3,Cc1cccc(SC2CCN(C(=O)CCCn3cnnn3)CC2)c1,43.8
4,Cn1c(=O)c2cc(C(=O)NCCOc3ccccc3)ccc2n(C)c1=O,33.7
5,CNc1nc(CNC(=O)Nc2ccccc2OC(C)C)cs1,32.3
6,COc1c(C)cnc(CN(C)C2CCOC3(CCOCC3)C2)c1C (centres undefined),43.6
7,COc1ccccc1C(=O)N1CC(=O)N(CC2CC2)CC(O)C1 (centres undefined),34.3
8,Cc1cc(=O)n(C)cc1NC(=O)Cc1cc(F)ccc1F,56.5
9,CC(C)N1CCO[C@@H]2CN(S(=O)(=O)c3cccs3)CC[C@@H]2C1,42.4
10,Fc1ccc2[nH]c(C3CCCN3Cc3c[nH]cn3)nc2c1 (centres undefined),42.6
11,Nc1nc(CCC(=O)N2CCOC(CC3CCCCC3)C2)cs1 (centres undefined),85.1
12,CC(C)(C)c1ccc(-c2n[nH]c3c2CN(CC2CCOC2)CC3)cc1 (centres undefined),44.3
13,Cc1ccc(NS(=O)(=O)c2cnn(-c3ccccc3)c2)c(C(=O)O)c1,22.5
14,O=C(CO)N1CCC(CCc2ccnc(Nc3cnccn3)c2)CC1,36
15,O=C(c1cnccn1)N1CCOC2(CCCN(c3ncccc3F)C2)C1 (centres undefined),39.5
16,O=C(CC1[C@H]2CN(C(=O)Cc3ccccn3)C[C@@H]12)Nc1cccnc1 (some centres undefined),39.4
17,CCc1cnc(N2C[C@H](OCc3csc(C)n3)[C@H]3COC[C@H]32)nc1,40.8
18,Cc1n[nH]c(C2CN(CC(=O)NCc3cccs3)CCO2)n1 (centres undefined),8.9
19,Cc1cccn2c(=O)cc(CN3CCCC3Cn3cccn3)nc12 (centres undefined),65.2
20,Cc1nc(C#N)c(N2CCC(c3nc(-c4ccc(F)cc4)no3)CC2)o1,34
21,Cc1cc(C)nc(NC2CCN(CCOC(C)C)CC2)n1,43.9
22,CC1CCN(CCNC(=O)c2scnc2Cl)CC1,40.2
23,CN1CC2(CCCN(C(=O)Cc3cccc(O)c3)C2)OC1=O (centres undefined),16.3
24,CC(C(=O)Nc1ccon1)n1ccc(C(F)(F)F)n1 (centres undefined),15.1
25,CN(C)c1nc(N2CCCC2)nc2c1CCN(C(=O)c1ccco1)CC2,28.2
26,O[C@H]1CN(Cc2ccc3c(c2)OCCO3)CC[C@@]12CCCO2,19.6

row,SMILES,INHIBITION [%]
1,NC(=O)c1ccc(NC(=O)c2ccncc2F)cn1,9
2,CNCCCNc1nc(C2CCCC2)nc2c1cnn2C,37.1
3,Cc1c(NC(=O)NCCO)cccc1OC1CCCC1,-2.27
4,Cc1ccc(C(=O)NCC2CCN(Cc3ccccc3C#N)C2)cn1 (centres undefined),58.6
5,CCC1CN(C)c2ccccc2CN1C(=O)Nc1ccc(C)cc1 (centres undefined),14
6,CS(=O)(=O)N1C[C@H](C(=O)Nc2cccnc2)[C@@H]2CCO[C@@H]2C1,-7.7
7,COc1ccc(C)cc1NC(=O)c1c(C)cn(C)c1CC(=O)O,-0.473
8,CCN(CC)CCn1ccnc1-c1cccc(O)c1,-18.8
9,CCC(O)CN1CCN(C(=O)c2cccc(CC#N)c2)CC1 (centres undefined),-12.2
10,Cc1noc(C)c1-c1ccnc(C2CCN(C3CCOCC3)CC2)c1,24.4
11,O=C(C1CCC2(CCN(c3nncs3)CC2)C1)N1CCCC1 (centres undefined),-16.9
12,Cc1nn(C)c(N(C)C)c1CNCCC(=O)NC1CCCC1,64.8
13,O=C(c1ccnnc1)N1C[C@@H]2C[C@@H](c3nc(C4CC4)cs3)O[C@@H]2C1,-60.2
14,CC(C)CS(=O)(=O)CC(=O)NC(C)(C)c1cccc(F)c1,52.2
15,Cc1c(C(=O)N2CCCSCC2)nnn1-c1ccccc1Cl,26
16,Cc1nc(C)c(C(=O)N2CCc3nnc(C4CCCN4C)n3CC2)s1 (centres undefined),-14.6
17,CN(C)CC(=O)Nc1ccc(C(=O)N(C)CCc2cn[nH]c2)cc1,38.2
18,Cc1n[nH]c(C)c1Sc1ccccc1NC(=O)N1CCOCC1,30.3
19,COc1cccnc1-c1ccc(F)c2c1OC(CN)C2 (centres undefined),-66.7
20,Cn1cc(C(=O)N2CCSc3ccccc32)ccc1=O,33.8
21,Cc1cc(NC(=O)NCC(CC(C)C)N2CCOCC2)n(C)n1 (centres undefined),-0.113
22,Cc1csc([C@@H]2C[C@@H]3CCN(C(=O)c4cccn4C)C[C@H]3O2)n1,50.7
23,CC(C)CCN1C[C@@H]2C[C@H](C(=O)N3CCCC3)[C@H](C1)O2,10.6
24,CS(=O)(=O)CCC(=O)Nc1cc(Cl)c(Cl)cn1,35.2
25,O=C1COc2ccc(C(=O)NS(=O)(=O)c3ccccc3Cl)cc2N1,14.1
26,CCN1CCC(CC(=O)NC[C@H]2CCc3ccccc3O2)CC1,39.9

row,SMILES,INHIBITION [%]
1,O=C(NCc1cccnc1N1CCc2ccccc2C1)c1cnc[nH]1,-11.6
2,CN(C)CCN1CCO[C@@H]2CN(C(=O)c3cccs3)CC[C@@H]2C1,15.9
3,CCn1ncc2c1CN(C(=O)Cc1ccccn1)CC2COC (centres undefined),18.3
4,c1cnc(N2C[C@H]3CCN(CC4CC4)C[C@H]3C2)cn1,58.4
5,Cc1cnn(CC2CCCN2c2ncnc3c2CCC3)c1 (centres undefined),-2.94
6,O=C(NC1CCC1)[C@H]1C[C@@H]2[C@@H](C1)OCCN2CC1CC1,36.4
7,CN1C(=O)CC(C(=O)O)C12CCN(Cc1cc(Cl)ccc1F)CC2 (centres undefined),50.5
8,CCN(C(=O)CCn1cccn1)C1CC1,36.2
9,N#Cc1ccc(NC2CCN(CC(F)F)CC2)c(F)c1,8.53
10,Cc1nccn1CC(=O)N1CC(Cc2nccc3ccn(C)c23)C1,34
11,CCn1cnnc1CNC(=O)N(C)Cc1cccc(OC(F)F)c1,36.1
12,COc1ccc(CN2CCc3ncnc(C4CCOC4)c3CC2)cc1 (centres undefined),24.6
13,Cc1[nH]ccc1C(=O)N1C[C@@H]2CC[C@H]1CN(S(=O)(=O)N(C)C)C2,21.5
14,O=C(CN1CCCC1c1noc(C2CC2)n1)N1CCc2ccccc21 (centres undefined),7.08
15,Cc1noc(C2(C)CCCN(C(=O)C(C)C)C2)n1 (centres undefined),12.8
16,Cc1cccnc1NCCNC(=O)C1CCN(C(=O)N(C)C)CC1,50.2
17,CC(=O)NCCNC(=O)c1cccc(Cn2nc(C)cc2C)c1,-18.9
18,CC(CN1CCC2(CC1)N=C(c1cccnc1)NC2=O)c1ccccc1 (centres undefined),70.1
19,CC(C)C(=O)NCCNC(=O)CCOc1cccc(F)c1,48.45
20,O=c1c2c[nH]c(N3CCCCC3)nc-2cn1-c1ccc2c(c1)OCO2,-22.9
21,COCCOC(=O)N1C[C@@H]2CC[C@H]1CN(C1Cc3ccccc3C1)C2,-55
22,CC(=O)c1cccc(NC(=O)CN2CCCCC2C)c1 (centres undefined),14
23,CC(C)[C@H]1CN(c2ccncc2)C[C@@H]1NC(=O)C1(C#N)CCOCC1,10.9
24,CC(C)CC(=O)N1C[C@@H]2CCN(c3ncccn3)C[C@@H]2C1,44.1
25,COc1ccc(C(C(=O)O)N(C)CCN2CCCC2)c(C)c1 (centres undefined),52.8
26,CS(=O)(=O)NCc1nnc2n1CCN(Cc1cccnc1)C2,45.1

row,SMILES,INHIBITION [%]
1,CN(C)CC(=O)N1CCC2(CCc3cc(-c4cccnc4)ccc32)CC1,15.3
2,CC(C)C(=O)NC1CCCN(C(=O)c2ccc(O)c(Cl)c2)C1 (centres undefined),66.2
3,CN(C)c1nccc(N(C)Cc2ncnn2C)n1,32
4,N#Cc1ccc(OCCNCCn2cccn2)cc1,27.6
5,O=C(NCCn1ccc(-c2ccncc2)n1)C1CC1,52.6
6,Cc1ccc(CNC(=O)COc2ccc3c(c2)OCC3O)cc1 (centres undefined),0.266
7,Cc1ccc(CN(CCCn2ccnc2)Cc2c[nH]cn2)s1,41.5
8,O=C(CCN1CCCCO1)N1CCC(CO)(CCc2ccccc2)CC1,-29
9,O=C(NCCNc1ncccn1)N1CCN(Cc2cccnc2)CC1,57.8
10,COc1c(C)cc(CNCc2ccnc(N3CCOCC3)c2)cc1C,28.8
11,COCC(C)N1CCN(CCc2ccc3c(c2)CCO3)CC1 (centres undefined),51.9
12,CCc1nc(CN2CCOC(CN(CC)c3cccnn3)C2)cs1 (centres undefined),57
13,Cc1nnc([C@@H]2CC[C@@H]3[C@@H](CCN3S(=O)(=O)c3cccnc3)O2)o1,14.2
14,CCn1cnnc1CNC(=O)N1CCCCCC1,-8.11
15,Cc1nc2c(c(NCCc3nccs3)n1)CCN(CC1CC1)CC2,64.1
16,CSCC(C)(O)CNc1cccc(F)c1C(C)=O (centres undefined),21.8
17,NC(=O)CN1CCOCC(Cc2cccc(F)c2)C1 (centres undefined),-44.2
18,CC1(C)COCCN1C(=O)Cc1cc(Cl)c2c(c1)OCCO2,-117
19,CC(C)NC(=O)C1CCc2nnc(C(C)(C)C)n21 (centres undefined),-15.5
20,O=C(NC1CCN(CC2CC2)C1)N1CCC(OC2CCCCC2)CC1 (centres undefined),74
21,NC(=O)c1ccc(N2CCCCC2)c(NC(=O)c2cc(Br)ccc2Cl)c1,81.2
22,Cc1ccc(CN2CCOC3(COCCN(S(C)(=O)=O)C3)C2)o1 (centres undefined),15.4
23,CN(C)C(=O)[C@@H]1CCO[C@@H]2CCN(CCc3ccccc3)C[C@@H]21,28.5
24,O=C(NS(=O)(=O)c1ccc(Cl)cc1F)c1cccc2c1OCCO2,50
25,c1csc(CN2CCOCC3(CCN(C4CCOCC4)C3)C2)n1 (centres undefined),63.1
26,CN(CC(=O)NC(C)(C)C)C(=O)C1CC(c2cccc(F)c2)=NO1 (centres undefined),-29.1
